Test results taken from ChEMBL document CHEMBL3988442, “University of Dundee, Small-Polar-MMV Screening Library” (2021).

Biological target: T1, Methionyl-tRNA synthetase, putative (Leishmania donovani (strain BPK282A1)) (UniProt E9BF75)
T1 sequence (whole entry): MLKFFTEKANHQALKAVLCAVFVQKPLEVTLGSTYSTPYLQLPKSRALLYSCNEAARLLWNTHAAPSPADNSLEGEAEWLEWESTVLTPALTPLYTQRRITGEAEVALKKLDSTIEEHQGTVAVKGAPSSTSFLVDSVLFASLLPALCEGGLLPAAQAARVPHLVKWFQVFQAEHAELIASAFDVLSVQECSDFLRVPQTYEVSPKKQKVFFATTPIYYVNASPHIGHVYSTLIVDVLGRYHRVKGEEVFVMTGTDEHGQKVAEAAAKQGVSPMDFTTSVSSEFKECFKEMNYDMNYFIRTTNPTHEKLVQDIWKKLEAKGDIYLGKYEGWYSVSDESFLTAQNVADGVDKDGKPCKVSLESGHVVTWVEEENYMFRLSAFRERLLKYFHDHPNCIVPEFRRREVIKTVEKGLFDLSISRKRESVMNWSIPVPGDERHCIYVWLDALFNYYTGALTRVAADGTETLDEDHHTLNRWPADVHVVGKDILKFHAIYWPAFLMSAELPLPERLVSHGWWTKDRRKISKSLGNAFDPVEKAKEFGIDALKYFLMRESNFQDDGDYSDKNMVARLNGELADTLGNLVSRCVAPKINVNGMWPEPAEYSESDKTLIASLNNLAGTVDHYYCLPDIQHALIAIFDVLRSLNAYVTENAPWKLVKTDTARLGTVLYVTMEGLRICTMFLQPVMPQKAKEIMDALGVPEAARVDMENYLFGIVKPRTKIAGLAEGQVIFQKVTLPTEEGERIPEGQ
Assay: Leishmania donovani Methionine tRNA synthetase (LdMetRS):v7. Dose response assay
Type: functional
Set-up: conc 80 nM, time 150 minutes

N[C@@H]1c2ccccc2C2(CCN(c3cnc4ccccc4n3)CC2)[C@H]1O
PXC50 (BOTTOM 0.263751901, HILLSLOPE 1.516790173, MAX_EFFECT 51.81975737, TOP 100.0): 4.02
PXC50 (BOTTOM -0.439515819, HILLSLOPE 1.13741317, MAX_EFFECT 66.44295302, TOP 100.0): 4.24
PXC50 (BOTTOM -1.864115217, HILLSLOPE 1.086184415, MAX_EFFECT 68.05555556, TOP 100.0): 4.32

CC(C)c1ccc(CS(=O)(=O)Cc2nc(N)nc(N(C)C)n2)cc1
PXC50 (MAX_EFFECT 8.163265306): < 4
PXC50 (MAX_EFFECT 10.86956522): < 4
PXC50 (MAX_EFFECT 13.83537653): < 4

Cn1ncc2c(NCCO)nc(Nc3ccc(O)cc3)nc21
PXC50 (MAX_EFFECT 7.728337237): < 4
PXC50 (MAX_EFFECT 8.34914611): < 4
PXC50 (MAX_EFFECT 13.02428256): < 4

c1ccc(CN2CCC(CCNc3ncnc4c3CCNCC4)C2)cc1 (stereo not given)
PXC50 (BOTTOM 0.940952942, HILLSLOPE 0.875315482, MAX_EFFECT 60.13864818, TOP 100.0): 4.15
PXC50 (BOTTOM 1.061688445, HILLSLOPE 1.57945515, MAX_EFFECT 59.73154362, TOP 100.0): 4.12
PXC50 (BOTTOM -6.676814726, HILLSLOPE 1.817914846, MAX_EFFECT 63.88888889, TOP 100.0): 4.17

OCCCNc1nccc(Nc2cccc(F)c2)n1
PXC50 (MAX_EFFECT 2.056074766): < 4
PXC50 (MAX_EFFECT 11.40142518): < 4
PXC50 (MAX_EFFECT 18.45493562): < 4

COC(=O)c1cnc(Nc2cccc(C(F)(F)F)c2)c(S(N)(=O)=O)c1
PXC50 (MAX_EFFECT 3.50877193): < 4
PXC50 (MAX_EFFECT 6.168224299): < 4
PXC50 (MAX_EFFECT 6.615776081): < 4

CCc1cccc(Nc2nc(NCCO)c3sccc3n2)c1
PXC50 (MAX_EFFECT 17.21470019): < 4
PXC50 (MAX_EFFECT 27.31277533): < 4
PXC50 (MAX_EFFECT 37.39669421): < 4

Cn1ncc2c(NCCO)nc(Cl)nc21
PXC50 (MAX_EFFECT 0.234192037): < 4
PXC50 (MAX_EFFECT 8.148148148): < 4
PXC50 (MAX_EFFECT -0.662251656): < 4

OCCNc1nccc(Nc2cccc(F)c2)n1
PXC50 (MAX_EFFECT 6.168224299): < 4
PXC50 (MAX_EFFECT 6.404958678): < 4
PXC50 (MAX_EFFECT 9.691629956): < 4

Cn1ncc2c(NCCN3CCOCC3)nc(Nc3ccc(F)c(F)c3)nc21
PXC50 (BOTTOM 0.0547, HILLSLOPE 0.927770989, MAX_EFFECT 85.76850095, TOP 98.88350894): 4.86
PXC50 (BOTTOM -0.988495369, HILLSLOPE 1.035285925, MAX_EFFECT 73.01886792, TOP 82.1779252): 4.91
PXC50 (BOTTOM -7.338677117, HILLSLOPE 0.775594481, MAX_EFFECT 82.64840183, TOP 100.0): 4.76

OCCNc1nc(Nc2ccc(F)c(F)c2)ncc1F
PXC50 (BOTTOM 4.80997506, HILLSLOPE 1.016069871, MAX_EFFECT 75.05938242, TOP 103.871029): 4.37
PXC50 (BOTTOM 6.495032966, HILLSLOPE 1.205723909, MAX_EFFECT 75.53648069, TOP 100.0): 4.33
PXC50 (BOTTOM -1.721460895, HILLSLOPE 0.874564497, MAX_EFFECT 71.96261682, TOP 100.0): 4.5

Cc1ccc(CSc2nc(N)cc(NCC(=O)N3CCNCC3)n2)cc1
PXC50 (BOTTOM -2.199449509, HILLSLOPE 1.075485519, MAX_EFFECT 68.11594203, TOP 100.0): 4.29
PXC50 (BOTTOM -2.347869122, HILLSLOPE 1.011463002, MAX_EFFECT 66.66666667, TOP 100.0): 4.27
PXC50 (BOTTOM -6.039839519, HILLSLOPE 1.064095709, MAX_EFFECT 59.36952715, TOP 57.65563111): 4.81

Cn1ncc2c(NCCN)nc(Nc3ccc(F)c(F)c3)nc21
PXC50 (BOTTOM 0.911965316, HILLSLOPE 1.032464682, MAX_EFFECT 89.9543379, TOP 102.6852722): 4.79
PXC50 (BOTTOM 7.300924011, HILLSLOPE 0.949344895, MAX_EFFECT 92.59962049, TOP 105.5838005): 4.84
PXC50 (BOTTOM 8.334888852, HILLSLOPE 1.031126137, MAX_EFFECT 87.73584906, TOP 103.8891038): 4.68

Cc1cc(C)n(C2CN(CC(=O)N(C)Cc3cnn(C)c3)C2)n1
PXC50 (BOTTOM 1.685263138, HILLSLOPE 1.431243041, MAX_EFFECT 59.07590759, TOP 100.0): 4.06
PXC50 (MAX_EFFECT 33.33333333): < 4
PXC50 (MAX_EFFECT 44.80286738): < 4

O=S(=O)(NCCO)c1cccnc1Nc1cccc(C(F)(F)F)c1
PXC50 (MAX_EFFECT 4.933586338): < 4
PXC50 (MAX_EFFECT 12.19008264): < 4
PXC50 (MAX_EFFECT 16.29955947): < 4

Cc1cc(NCCO)nc(Nc2ccc(F)c(F)c2)n1
PXC50 (BOTTOM 2.753913498, HILLSLOPE 0.759187316, MAX_EFFECT 87.41092637, TOP 100.0): 4.84
PXC50 (BOTTOM 8.051339334, HILLSLOPE 0.840494555, MAX_EFFECT 84.97854077, TOP 109.6160526): 4.62
PXC50 (BOTTOM -3.669323527, HILLSLOPE 0.810726137, MAX_EFFECT 81.68224299, TOP 99.92002792): 4.84

Cn1ncc2c(NC(CO)CO)nc(Nc3ccc(F)c(F)c3)nc21
PXC50 (BOTTOM 0.0, HILLSLOPE 0.771628136, MAX_EFFECT 78.30188679, TOP 92.57465731): 4.94
PXC50 (BOTTOM 5.639474755, HILLSLOPE 1.325747432, MAX_EFFECT 80.3652968, TOP 81.67018871): 4.98
PXC50 (BOTTOM 7.610636653, HILLSLOPE 1.121965033, MAX_EFFECT 79.69639469, TOP 86.15604804): 4.98

Cc1cnc(Nc2ccc(F)c(F)c2)nc1NCCO
PXC50 (BOTTOM 3.101896626, HILLSLOPE 0.807877595, MAX_EFFECT 79.29515419, TOP 94.15227944): 5.03
PXC50 (BOTTOM 5.769615282, HILLSLOPE 1.014209397, MAX_EFFECT 83.3655706, TOP 87.41572948): 5.22
PXC50 (BOTTOM -1.22519456, HILLSLOPE 0.709920628, MAX_EFFECT 85.74380165, TOP 105.2657083): 5

Cn1ncc2c(N3CCCCC3)nc(Nc3ccc(F)c(F)c3)nc21
PXC50 (BOTTOM 9.784183065, HILLSLOPE 1.295074552, MAX_EFFECT 52.03094778, TOP 54.78178501): 5.24
PXC50 (MAX_EFFECT 30.83700441): < 4
PXC50 (MAX_EFFECT 34.09090909): < 4

OCCNc1nc(Nc2cccc(Cl)c2)nc2ccsc12
PXC50 (BOTTOM 1.378134297, HILLSLOPE 1.322835543, MAX_EFFECT 77.47933884, TOP 79.16655544): 5.15
PXC50 (BOTTOM 6.064283009, HILLSLOPE 1.027674538, MAX_EFFECT 79.88394584, TOP 88.71842546): 4.91
PXC50 (BOTTOM -3.793761971, HILLSLOPE 0.936804969, MAX_EFFECT 83.25991189, TOP 91.73851926): 5.08
